In all, about 2,400 compounds went through this assay and about 1,400 (58%) were called active.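 How the source made its calls: active means inhibition of 30% or more at any tested dose; inconclusive means primary hits over the limit that were never retested; inactive means the rest.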 So high a share suggests a set chosen from earlier hits. The list shows a part of the results.
Experiment: ADP Hunter readout inhibition without MgcRacGAP – biochemical, coupled enzyme counter-screen, artefact control for MgcRacGAP inhibitor project, dose response (AID 624351);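 further: signal is the ADP detection kit reading of free GDP without any GAP enzyme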;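 on inhibition: 0% = median positive control wells and 100% = median negative control wells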
Details: fluorescence, no MgcRacGAP; series mostly up to 80 µM; inhibition: at the top concentration

Row | Structure (SMILES) | IC50 | inhibition
1 | Oc1ccc(/C=N/Nc2ncc(Cl)cc2Cl)cc1 | 21.5 µM (active) | 
2 | CCCS(=O)(=O)N1CCN(C2Cc3ccccc3C2)CC1 |  | 22% (inactive)
3 | COc1cc(/C=N/NC(=S)Nc2cccc(S(=O)(=O)N(C)C)c2)ccc1O | 27.7 µM (active) | 
4 | COc1ccc(Nc2ccc3ccccc3c2)cc1 | 66.9 µM (active) | 
5 | COc1ccc(OC(=O)c2cc(S(=O)(=O)N3CCCC3)ccc2Cl)cc1 |  | 2.36% (inactive)
6 | CN1CCN(C(=O)c2sc(=S)n(-c3ccccc3)c2N)CC1 |  | 0.54% (inactive)
7 | Nc1ccc2nc(-c3ccccc3)[nH]c2c1 | 31.9 µM (active) | 
8 | CC[N+](CC)(CC)CCCCOc1ccc2c(c1)C(=O)c1cc(OCCCC[N+](CC)(CC)CC)ccc1-2 |  | 8.56% (inactive)
9 | COc1cc(OC)cc(C(=O)N2CCN(Cc3ccc4c(c3)OCO4)CC2)c1 |  | 16.2% (inactive)
10 | CCOc1ccccc1Oc1cn[nH]c1-c1ccc(O)cc1O | 33.8 µM (active) | 
11 | COc1cc(/C=C/C(=O)OCC(=O)Nc2ccc3c(c2)OCCO3)ccc1O | 29.2 µM (active) | 
12 | O=S(=O)(c1ccc(Cl)c(NC(=S)N/N=C/c2ccc(O)cc2)c1)N1CCOCC1 | 48.7 µM (active) | 
13 | Cc1cc(C)c(OCCCCN2CCC(C)CC2)c(Br)c1 |  | 12.7% (inactive)
14 | CCOC(=O)Nc1ccc2c(c1)Nc1ccccc1S2 | 40.6 µM (active) | 
15 | CN(C)CCNc1ccc(CO)c2sc3ccc(O)cc3c(=O)c12 | 35 µM (active) | 
16 | Cc1c(C(=O)N/N=C/c2ccc(O)cc2)sc(=S)n1C |  | 19.2% (inactive)
17 | CCOC(=O)c1c(-c2ccccc2)csc1NC(=O)C(C)NCCCN1CCOCC1 (stereo not given) |  | 22.2% (inactive)
18 | COc1cc(CNc2ccc(N3CCOCC3)cc2)cc(Br)c1OC | 12.5 µM (active) | 
19 | Cc1nc(Cc2nnc(SCC(=O)N3CCN(c4ccc(O)cc4)CC3)o2)cs1 | 30.6 µM (active) | 
20 | CCN(CC)S(=O)(=O)c1cccc(C(=O)N/N=C/c2ccc(OC)c(O)c2)c1 | 81.2 µM (active) | 
21 | Cc1ccc(NC(=O)NC(=O)CN2CCN(c3ccc(O)cc3)CC2)c(C)c1 | 63.4 µM (active) | 
22 | COc1cc(/C=N/N(C)c2ccccc2)cc(Cl)c1O | 37.7 µM (active) | 

Row | Structure (SMILES) | IC50 | inhibition
23 | Cc1ccccc1OCCN1CCCC1 |  | 14.1% (inactive)
24 | C/C(=N\NC(=O)c1cccc(N/N=C(\C)c2cc(O)ccc2O)c1)c1cc(O)ccc1O | 75.5 µM (active) | 
25 | O=C1CCCC(O)=C1C=Nc1ccc(O)cc1 | 18.6 µM (active) | 
26 | Cc1[nH]c2ccccc2c1N=Nc1c(C)n(C)n(-c2ccccc2)c1=O | 40.2 µM (active) | 
27 | CCN1CCN(CC(=O)Nc2nc3ccc(OC)cc3s2)CC1 |  | 24.5% (inactive)
28 | CCN(CC)c1ccc(/C=N/N2CCOCC2)c(O)c1 | 63.7 µM (active) | 
29 | COc1ccc2cc(C(=O)Nc3ccc(O)cc3)sc(=O)c2c1OC | 24.8 µM (active) | 
30 | CCCCNc1nc(=S)[nH]c2cc(OC)c(OC)cc12 | 68.9 µM (active) | 
31 | CC1OC(CC(=O)O)CC2=C1C(=O)c1c(O)cccc1C2=O (stereo not given) |  | -0.48% (inactive)
32 | O=C(/C=C/c1ccco1)NC(=S)Nc1ccc(C(=O)O)cc1 |  | -1.18% (inactive)
33 | COc1ccc(CNCC(=O)Nc2ccccc2-n2cccc2)cc1 |  | 8.24% (inactive)
34 | O=C(O)CCCn1c(=S)[nH]c2c(sc3ccc([N+](=O)[O-])cc32)c1=O | 30.5 µM (active) | 
35 | CC(CCN1CCN(CCO)CC1)c1ccccc1 (stereo not given) |  | 3.17% (inactive)
36 | Cc1sc2ncnc(N/N=C/c3ccc(O)cc3)c2c1C | 48.3 µM (active) | 
37 | COc1ccc(/C=N/Nc2nc3ccccc3[nH]2)cc1OC | 73.8 µM (active) | 
38 | COc1ccc(NC(=S)Nc2cccc3ccccc23)cc1OC |  | 27.8% (inactive)
39 | Cc1cc(O)ccc1N/C=C1\CCCC1=O | 21 µM (active) | 
40 | Cc1ccc(/C=[N+](\[O-])c2ccc(N(C)C)cc2)c2nsnc12 | 16.1 µM (active) | 
41 | Cc1cc(=O)oc2c(O)c(O)ccc12 | 28.8 µM (active) | 
42 | CC(C(=O)Nc1ccccc1C(F)(F)F)N1CCN(C)CC1 (stereo not given) |  | 14.4% (inactive)
43 | COc1cc(C(=S)NCc2ccccc2)cc(Br)c1O |  | 17.8% (inactive)
44 | O=C(Nc1ccc(O)cc1)c1ccc(C(=O)c2ccccc2)o1 | 26.1 µM (active) | 

Row | Structure (SMILES) | IC50 | inhibition
45 | CN1C(=O)C2C(c3ccc(N(C)C)cc3)=NN(Cc3ccccc3)C2C1=O (stereo not given) | 46.5 µM (active) | 
46 | O=C(Nc1ccccc1Cl)Oc1ccc(-c2ccccc2)cc1 | 14.1 µM (active) | 
47 | COc1cc(/C=C/C(=O)OCC(=O)NNC(=O)c2cc(Cl)ccc2OC)ccc1O | 55.8 µM (active) | 
48 | O=[N+]([O-])c1ccc(Sc2cccc3cccnc23)c([N+](=O)[O-])c1 |  | 5.21% (inactive)
49 | CCN(CC)c1ccc(/C=N/N2CCOCC2)cc1 | 40.3 µM (active) | 
50 | COc1ccc(OC(=O)COc2ccc(C)cc2)cc1 |  | 28.1% (inactive)
51 | CC(C)CC(=O)N1CCN(Cc2cccc([N+](=O)[O-])c2)CC1 |  | 13.1% (inactive)
52 | Cc1sc2c3ccsc3ccc2[n+]1C |  | 0.2% (inactive)
53 | N#CC1(Nc2ccc(-c3ccc(NC4(C#N)CCCC4)cc3)cc2)CCCC1 | 11.6 µM (active) | 
54 | COc1cc(/C=N/NC(=O)c2cc(-c3ccccc3OC(C)C)nc3ccccc23)ccc1O |  | 29.6% (inactive)
55 | CC(C(=O)NC(=O)NC1CCCCC1)N1CCN(c2ccc(O)cc2)CC1 (stereo not given) | 69.7 µM (active) | 
56 | COc1ccc(C(=O)/C=C/c2ccc(O)cc2)c2c1CC(O)C(C)(C)O2 (stereo not given) | 52.3 µM (active) | 
57 | COc1ccc(C2NC(=O)C(C#N)=C(S)N2c2ccc(C)cc2)cc1OC (stereo not given) |  | 3.19% (inactive)
58 | COCC(C)NCc1ccc(OC)c(Br)c1 (stereo not given) |  | 20.1% (inactive)
59 | CC1(C)OC(=O)C(=Cc2ccc(-c3ccc(S(N)(=O)=O)cc3)o2)C(=O)O1 |  | -0.06% (inactive)
60 | COc1ccccc1CN1CCN(C(=O)c2ccncc2)CC1 |  | 18.7% (inactive)
61 | COc1cc(/C=N/Nc2ccccn2)cc(OC)c1O | 28.6 µM (active) | 
62 | CN(C)c1ccc(C=c2c3ccccc3n3c2cc(-c2ccc(Cl)cc2)[n+]3C)cc1 |  | 23.3% (inactive)
63 | CN(C)c1nc(=NCc2cccs2)ss1 |  | 8.07% (inactive)
64 | COc1ccc(CN2CCN(CCSc3ccc(C)cc3)CC2)c(OC)c1OC |  | 26.8% (inactive)
65 | COc1ccc2[nH]c3c(C)c4ccncc4c(C)c3c2c1 |  | 7.02% (inactive)

— PubChem BioAssay AID624351 (Southern Research Specialized Biocontainment Screening …, 2012)
